The panel holds about 83,000 compounds, 20% with a hit somewhere; the sample as a whole holds those more often.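 The test compound was applied at a single concentration to cells in 96-well plates for 48 hours, and percent growth was recorded.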 Activity calls are given as the source filed them. How the source made its calls: active means growth percent below 10; inactive means the rest.

This note sets out measurements from PubChem BioAssay (NCI).

The test concerns HL-60(TB) leukemia. Briefly: NCI-60 one-dose screen, 48 h (100 = growth as untreated, 0 = no growth, -100 = all killed). To be noted: 10 µM unless noted.
In the case of `O=C(O)c1cccc2c1-c1ccccc1C2=O`, the growth is 106% (inactive).

Turning to `O=C(O)/C=C/c1cn(-c2ccccc2)nc1-c1ccc(F)cc1`, the growth is 103% (inactive). To `Cc1ccccc1NC(=O)Oc1ccc(Cl)cc1C(=O)c1ccccc1` belongs 103% (inactive). `C=C1C(=O)O[C@H]2[C@H]1CC/C(COC(=O)NCc1ccc(Cn3c(=O)sn(-c4ccc(C#N)cc4)c3=O)cc1)=C\CC[C@@]1(C)O[C@@H]21`: the growth was -13.1% (active). Take `O=C(Nc1ccc(OS(=O)(=O)c2ccccc2)cc1)C1CCCCC1`: the growth was 94% (inactive). As to `NNc1ncnc2nc[nH]c12`, the growth was 35.3% (inactive). As for `NC(=S)N/N=C/c1cn(-c2ccccc2)nc1-c1cc2ccccc2oc1=O`, the growth was 20.4% (inactive). Consider `COc1ccc(/C=C/C(=O)c2c(C)nc3ccccc3c2/C=C/c2ccccc2)cc1O`, for which the growth was 49.1% (inactive).

As to `CC1=CC(C)=Nc2ccc(Cl)cc2N1`, the growth is 101% (inactive). To `O=C(/C=C/c1ccc(Br)cc1)c1ccccc1` belongs 81.5% (inactive).

Take `COC(=O)[C@@H]1CCCN1C(=O)[C@@H]1CCCN1C(=O)[C@@H](Cc1c[nH]c2ccccc12)NC(=S)Nc1cc(C(F)(F)F)cc(C(F)(F)F)c1`: the growth is 11.1% (inactive). Take `CC(C)(C)[Si](C)(C)OC1[C@@H](O[Si](C)(C)C(C)(C)C)[C@@H](CNC(=O)NC(=O)NC(=O)CI)O[C@H]1n1cnc2c(NC(=O)Nc3ccccc3)ncnc21` (some centres undefined): the growth is -67.1% (active). To `O=C(CC1(O)C(=O)Nc2c(Cl)ccc(Cl)c21)c1ccc(Cl)cc1Cl` (centres undefined) belongs 80.8% (inactive). Take `O=C(Nc1ccccc1Cl)c1c[nH]c(=O)c(-c2ccc(N3CCCOC4(CC4)C3)cc2)c1`: the growth is 28.3% (inactive).

Regarding `CCCCCCCCCCCCCCCCS(=O)(=O)Nc1cc(C(=O)NN)cc(C(=O)NN)c1`, the growth was 35.8% (inactive). Turning to `NC(=O)c1ccc(Br)o1`, the growth was 96.8% (inactive). `Brc1c[n+](Cc2ccc3ccccc3c2)cn1Cc1ccc2ccccc2c1`: the growth was -47.5% (active). `Clc1ccc(-c2nc(-c3ccco3)cn3ccnc23)cc1`: the growth is 102% (inactive). To `CS(=O)(=O)c1cccc(Nc2ncc3cc(-c4ccccc4Cl)ccc3n2)c1` belongs -8.46% (active). To `COc1ccc(-n2c(C)cc(-c3ccccc3)c2C)cc1` belongs 23.2% (inactive); to `C#C[C@@]1(O)[C@@H](CO)O[C@@H](n2cc(C(F)(F)F)c3c(N)ncnc32)[C@@H]1O`, -37.6% (active); to `COc1cc(OC)c2sc(-c3ccc(-n4cncc4-c4ccc(OC)c(N)c4)cc3)nc2c1`, 58.4% (inactive). Regarding `CC1CCc2c(C(=O)Nc3ncc(Cc4cccc([N+](=O)[O-])c4)s3)csc2C1` (centres undefined), the growth was -26.3% (active). On to `Cc1[nH]ccc2cc3nc4ccccc4c3cc12`, for which the growth is 16.4% (inactive). Consider `COc1cc2nc(-c3ccc(Cl)cc3)cc(OCCCN3CCCCC3)c2cc1OC`, for which the growth was 29.6% (inactive).

`O=C(Cn1ccnc1)Nc1ccc(-c2nc3ccccc3s2)cc1`: the growth is 77.3% (inactive). As to `CSc1ccc(N(C)c2nc(C)nc3c2CCC3)cc1`, the growth is -28.3% (active). Regarding `COc1cc(Nc2ncc(F)c(Nc3ccc4c(n3)N(COP(=O)(O)O)C(=O)C(C)(C)O4)n2)cc(OC)c1OC`, the growth was 52.8% (inactive). As for `C#C[C@@]1(O)[C@@H](CO)O[C@@H](n2cc(Br)c3c(Cl)ccnc32)[C@@H]1O`, the growth was -46.5% (active). To `Clc1cc(Br)ccc1-c1ccc(CNCC2CCNCC2)o1` belongs 67.7% (inactive); to `O=[N+]([O-])c1ccc(Sc2cccc[n+]2[O-])c2nonc12`, -49.1% (active). Regarding `COc1cc(/C=C2\CCC/C(=C\c3cc(CN4CCOCC4)c(O)c(OC)c3)C2=O)cc(CN2CCOCC2)c1O`, the growth is 4.24% (active).

For the molecule `C[C@@H]1CC[C@@H]2[C@@H]1[C@H](OC(=O)c1ccc3ccccc3c1)[C@]1(C3CCCCC3)C[C@@H](OC(=O)CO)[C@@]2(C)O1`, the growth is 30.6% (inactive). As to `CN(C)CCCNC(=O)c1cncnc1Nc1ccc(OCc2cccc(F)c2)c(Cl)c1`, the growth is -60.7% (active). With `CCOC(=O)c1c(-c2ccccc2)n2c(=O)cc(C)c3c(O)c(O)cc1c32`, the growth is 11.7% (inactive). With `COc1ccc(Cl)cc1NC(=O)c1c(NC(=O)C(F)(F)C(F)(F)F)sc2c1CCCCC2`, the growth was 12.4% (inactive). Turning to `O=[N+]([O-])c1cc2c(ccc3occc32)o1`, the growth is 5.05% (active). In the case of `CCCCCCCCCCCCCCCCCCn1cc(COc2ccc(C=O)cc2)nn1`, the growth was 86.7% (inactive). Consider `Nc1cccc(Cl)c1N`, for which the growth was 79% (inactive).
